# Test results: PubChem BioAssay (NCATS)
# Results filed as inconclusive are left out. A call without a number means that no potency is given here. The source made the active and inactive calls. Unless noted, the call rests on the fitted dose curve; in most records, active means well fitted curve in the direction sought with a large enough effect in the repeat runs; inconclusive means weak or mixed curves; inactive means no such curve, though single readings can be large; an effect the other way counts as inactive or inconclusive.
# Columns and labels:
# [1] = Primary qHTS for small molecule stabilizers of the endoplasmic reticulum resident proteome: Secreted ER Calcium Modulated Protein (SERCaMP) assay (AID 1508630; active means well fitted curve in the direction sought with a large enough effect; an effect the other way counts as inactive or inconclusive)
# Summary of the method: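 The SH-SY5Y reporter protocol was run at 3 concentrations up to 38.3 uM (primary) or 11 concentrations (follow-up): 16 h compound, 100 nM thapsigargin for 4 h, then extracellular luciferase luminescence.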
# [2] = A High-Content qHTS Against Drug Library for the Identification of Small Molecules that Inhibit DYT1 Early Onset Primary Dystonia-Associated Cell Pathology (AID 1645839; calls by dose curve; further: series mostly up to about 46 µM)
# Summary of the method: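 Cells were seeded and left for 24 h, then dosed with compound alongside tetracycline induction of mutant EGFP-TorsinA. They were incubated for 48 h, fixed in 4% paraformaldehyde, permeabilized and imaged for mislocalization (%pathology) and cell count.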
# [3] = biological target: Cytochrome P450 2D6 (Homo sapiens) (UniProt P10635); test: Cytochrome P450 family 2 subfamily D member 6 (CYP2D6) small molecule antagonists: luciferase biochemical (cell-free) qHTS assay (AID 1645840); further: nearly all actives have a fitted effect of over 55% in size; further: potency means the concentration at half of the fitted maximal effect
# Sequence of Cytochrome P450 2D6 (Homo sapiens) (P10635 whole entry, looked up): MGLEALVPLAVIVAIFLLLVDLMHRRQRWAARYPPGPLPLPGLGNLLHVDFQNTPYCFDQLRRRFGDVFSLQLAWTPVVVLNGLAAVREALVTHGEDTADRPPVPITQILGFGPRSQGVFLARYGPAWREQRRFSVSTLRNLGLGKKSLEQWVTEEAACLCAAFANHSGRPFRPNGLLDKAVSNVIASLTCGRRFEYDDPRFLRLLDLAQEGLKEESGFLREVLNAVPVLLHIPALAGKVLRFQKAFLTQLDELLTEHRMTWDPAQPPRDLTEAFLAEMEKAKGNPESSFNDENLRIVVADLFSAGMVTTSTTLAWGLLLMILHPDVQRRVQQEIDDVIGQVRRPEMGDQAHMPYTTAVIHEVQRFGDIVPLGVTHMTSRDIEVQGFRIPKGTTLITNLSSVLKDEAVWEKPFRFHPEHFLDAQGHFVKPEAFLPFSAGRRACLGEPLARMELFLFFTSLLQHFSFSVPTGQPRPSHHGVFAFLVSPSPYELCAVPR
# Summary of the method: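 P450-Glo CYP2D6 system: proluciferin substrate converted by enzyme to luciferin, read by luminescence proportional to activity. Enzyme-substrate mix with compound 10 min at room temperature, then NADPH regeneration 1 h before detection reagent.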
# [4] = biological target: Cytochrome P450 2C9 (Homo sapiens) (UniProt P11712); test: Cytochrome P450 family 2 subfamily C member 9 (CYP2C9) small molecule antagonists: luciferase biochemical (cell-free) qHTS assay (AID 1645842); further: nearly all actives have a fitted effect of over 55% in size; further: potency means the concentration at half of the fitted maximal effect
# Sequence of Cytochrome P450 2C9 (Homo sapiens) (P11712 whole entry, looked up): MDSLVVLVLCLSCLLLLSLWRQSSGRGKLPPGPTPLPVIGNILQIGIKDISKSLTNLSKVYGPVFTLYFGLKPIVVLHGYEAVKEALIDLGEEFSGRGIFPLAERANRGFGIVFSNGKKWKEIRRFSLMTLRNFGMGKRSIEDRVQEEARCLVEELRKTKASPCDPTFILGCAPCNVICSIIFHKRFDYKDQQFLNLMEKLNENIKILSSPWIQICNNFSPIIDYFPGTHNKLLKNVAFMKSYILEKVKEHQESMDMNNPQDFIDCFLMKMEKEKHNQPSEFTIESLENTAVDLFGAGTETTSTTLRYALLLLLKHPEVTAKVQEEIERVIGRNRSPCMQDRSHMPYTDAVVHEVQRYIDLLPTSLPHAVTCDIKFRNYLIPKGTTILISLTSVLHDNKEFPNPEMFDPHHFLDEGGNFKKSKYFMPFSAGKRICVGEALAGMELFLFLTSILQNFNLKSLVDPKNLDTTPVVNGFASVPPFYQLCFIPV
# Summary of the method: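 P450-Glo CYP2C9 system: proluciferin substrate with enzyme in mix containing 0.4% BSA, 10 min at room temperature, then NADPH regeneration solution added and incubated 1 h at 37C. Detection reagent stopped reaction; luminescence read after 20 min as RLU.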
# [5] = biological target: N-terminal Xaa-Pro-Lys N-methyltransferase 1 (Homo sapiens) (UniProt Q9BV86); test: Confirmatory qHTS for Inhibitors of N-terminal methyltransferase 1 (NTMT1): MTaseGlo Assay (AID 1645874; active means well fitted curve in the direction sought with a large enough effect; an effect the other way counts as inactive or inconclusive;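 further: luminescence from SAH made as NTMT1 methylates SPKRIA peptide using SAM; series mostly up to about 100 µM; nearly all actives have a fitted effect of over 65% in size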)
# Sequence of N-terminal Xaa-Pro-Lys N-methyltransferase 1 (Homo sapiens) (Q9BV86 whole entry, looked up): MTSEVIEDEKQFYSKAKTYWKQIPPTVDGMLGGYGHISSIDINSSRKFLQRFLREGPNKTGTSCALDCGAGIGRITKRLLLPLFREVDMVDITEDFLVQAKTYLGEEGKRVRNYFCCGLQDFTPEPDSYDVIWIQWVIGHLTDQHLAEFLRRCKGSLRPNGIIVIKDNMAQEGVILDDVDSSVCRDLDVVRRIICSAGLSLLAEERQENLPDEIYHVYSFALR
# Summary of the method: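 MTase-Glo luminescence measured SAH formed by 125 nM NTMT1 from 100 uM SAM and 1 uM SPKRIA peptide over 30 min at room temperature, following 15 min compound preincubation. Percent inhibition against no-enzyme and DMSO controls gave 4-parameter Hill fits.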
# [6] = biological target: Cytochrome P450 3A4 (Homo sapiens) (UniProt P08684); test: Cytochrome P450 family 3 subfamily A member 4 (CYP3A4) small molecule antagonists: luciferase qHTS assay (AID 1645841); further: nearly all actives have a fitted effect of over 45% in size
# Sequence of Cytochrome P450 3A4 (Homo sapiens) (P08684 whole entry, looked up): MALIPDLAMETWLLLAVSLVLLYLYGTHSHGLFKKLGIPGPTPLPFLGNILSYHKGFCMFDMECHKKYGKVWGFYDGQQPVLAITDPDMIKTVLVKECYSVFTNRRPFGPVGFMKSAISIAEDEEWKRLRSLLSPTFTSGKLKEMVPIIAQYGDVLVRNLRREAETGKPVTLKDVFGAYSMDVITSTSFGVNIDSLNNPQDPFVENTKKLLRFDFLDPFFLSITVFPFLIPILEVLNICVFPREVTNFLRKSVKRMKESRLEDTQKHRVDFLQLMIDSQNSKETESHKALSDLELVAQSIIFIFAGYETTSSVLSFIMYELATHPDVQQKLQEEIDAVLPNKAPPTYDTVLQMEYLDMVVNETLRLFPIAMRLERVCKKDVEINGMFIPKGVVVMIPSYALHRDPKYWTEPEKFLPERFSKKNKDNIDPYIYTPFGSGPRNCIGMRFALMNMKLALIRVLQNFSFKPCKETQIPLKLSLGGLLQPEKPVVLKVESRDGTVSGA
# Summary of the method: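 P450-Glo CYP3A4 enzyme with proluciferin substrate preincubated 10 min with compound at room temperature, then NADPH regeneration 1 h. Luciferin detection reagent added for 20 min; luminescence recorded. Ketoconazole positive control.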
# Papain (Carica papaya) = Papain (Carica papaya) (UniProt P00784); test: Primary qHTS assay for inhibitors of the protease papain (AID 1645873; active means well fitted curve in the direction sought with a large enough effect; an effect the other way counts as inactive or inconclusive;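 further: papain turnover of Z-FR-AMC read as the AMC fluorescence gain over 10 min; series mostly up to about 50 µM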)
# Sequence of Papain (Carica papaya) (P00784 whole entry, looked up): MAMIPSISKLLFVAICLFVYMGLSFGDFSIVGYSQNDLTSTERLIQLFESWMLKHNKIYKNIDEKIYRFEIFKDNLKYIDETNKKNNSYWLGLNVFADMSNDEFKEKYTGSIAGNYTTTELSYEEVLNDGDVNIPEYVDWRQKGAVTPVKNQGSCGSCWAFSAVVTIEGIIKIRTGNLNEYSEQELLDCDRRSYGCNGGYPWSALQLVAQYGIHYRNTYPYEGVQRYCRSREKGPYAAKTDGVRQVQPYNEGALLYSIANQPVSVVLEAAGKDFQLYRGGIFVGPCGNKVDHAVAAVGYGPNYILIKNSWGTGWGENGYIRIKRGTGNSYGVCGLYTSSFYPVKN
structure (smiles),measurement,setting,value
C[C@]12CC[C@@H]3c4ccc(O)cc4CC[C@H]3[C@@H]1C[C@@H](O)[C@@H]2O,Potency,[1],inactive
same,Potency,[2],inactive
same,Potency,[3],inactive
same,Potency,[4],inactive
same,Potency,[5],inactive
C[C@H]1C[C@H]2[C@@H]3CCC4=CC(=O)C=C[C@]4(C)[C@@]3(Cl)[C@@H](O)C[C@]2(C)[C@@]1(O)C(=O)CO,Potency,[1],inactive
same,Potency,[2],inactive
same,Potency,[3],15.5 µM (active)
same,Potency,[4],17.4 µM (active)
C/C=C(/C(=C/C)c1ccc(O)cc1)c1ccc(O)cc1,Potency,[1],inactive
same,Potency,[3],24.5 µM (active)
same,Potency,[4],17.4 µM (active)
CC(=O)OCC(=O)[C@@]1(O)CC[C@H]2[C@@H]3CCC4=CC(=O)C=C[C@]4(C)[C@H]3[C@@H](O)C[C@@]21C,Potency,[1],inactive
same,Potency,[2],inactive
same,Potency,[4],inactive
CCCCCCCCCCCCCCCC[N+](C)(C)CC,Potency,[1],inactive
same,Potency,[3],0.174 µM (active)
CCN(CCCCOC(=O)c1ccc(OC)c(OC)c1)C(C)Cc1ccc(OC)cc1 (stereo not given),Potency,[1],inactive
same,Potency,[2],inactive
same,Potency,[4],inactive
Cc1ccc(C(=O)C(C)CN2CCCCC2)cc1 (stereo not given),Potency,[1],inactive
same,Potency,[2],inactive
same,Potency,[3],1.74 µM (active)
same,Potency,[4],inactive
C=C1C(=C/C=C2\CCC[C@]3(C)[C@@H]([C@H](C)/C=C/[C@@H](O)C4CC4)CC[C@@H]23)C[C@@H](O)C[C@@H]1O,Potency,[1],inactive
same,Potency,[3],24.5 µM (active)
CC(=O)Oc1ccc2c(c1)CC[C@@H]1[C@@H]2CC[C@]2(C)[C@@H](O)CC[C@@H]12,Potency,[1],inactive
same,Potency,[2],inactive
same,Potency,[4],inactive
COc1cc2c(cc1OC)[C@@H]1CC(=O)[C@@H](CC(C)C)CN1CC2,Potency,[1],inactive
same,Potency,[2],inactive
same,Potency,[4],15.5 µM (active)
CC(=O)O[C@]1(C(C)=O)CC[C@H]2[C@@H]3C[C@H](C)C4=CC(=O)CC[C@]4(C)[C@H]3CC[C@@]21C,Potency,[1],inactive
same,Potency,[3],inactive
same,outcome,[6],inactive
same,Potency,[4],3.09 µM (active)
CC(=O)[C@H]1CC[C@H]2[C@@H]3C[C@H](C)C4=CC(=O)CC[C@]4(C)[C@H]3[C@@H](O)C[C@]12C,Potency,[1],inactive
same,Potency,[2],inactive
same,Potency,[4],0.86 µM (active)
CCN(CC)CCOc1ccc(C(O)(Cc2ccc(Cl)cc2)c2ccc(C)cc2)cc1 (stereo not given),Potency,[1],inactive
same,Potency,[3],0.617 µM (active)
CC(C)NC[C@@H](O)COc1cccc2ccccc12,Potency,[1],inactive
same,Potency,[2],inactive
same,Potency,[4],inactive
c1ccc(OCc2ccc(CCCN3CCOCC3)cc2)cc1,Potency,[1],inactive
same,Potency,[3],6.92 µM (active)
same,Potency,[4],inactive
OC[C@@H](O)[C@@H](O[C@@H]1O[C@H](CO)[C@H](O)[C@H](O)[C@H]1O)[C@H](O)[C@@H](O)CO,Potency,[1],inactive
same,Potency,[2],inactive
same,Potency,[3],inactive
same,Potency,[4],inactive
Cc1nc2n(c(=O)c1CCN1CCC(c3noc4cc(F)ccc34)CC1)CCC[C@H]2O,Potency,[1],inactive
same,Potency,[2],inactive
same,Potency,[3],12 µM (active)
same,Potency,[4],inactive
O=c1c(-c2ccccc2)c1-c1ccccc1,Potency,[1],inactive
same,Potency,[3],inactive
Oc1c(I)cc(I)c2cccnc12,Potency,[1],inactive
same,Potency,[3],inactive
same,Potency,[4],inactive
C[C@]12CCC(=O)C=C1CC[C@H]1[C@@H]3CC[C@](O)(C(=O)CO)[C@@]3(C)C[C@H](O)[C@@]12F,Potency,[1],inactive
same,Potency,[2],inactive
same,Potency,[3],inactive
same,Potency,[4],inactive
CC(C)(C)NC(=O)[C@@H]1CN(Cc2cccnc2)CCN1C[C@@H](O)C[C@@H](Cc1ccccc1)C(=O)N[C@H]1c2ccccc2C[C@H]1O,Potency,[1],inactive
same,Potency,[2],inactive
same,Potency,[4],inactive
Cc1ccnc(NS(=O)(=O)c2ccc(N)cc2)n1,Potency,[1],inactive
same,Potency,[2],inactive
same,Potency,[3],inactive
same,Potency,[4],inactive
CCOC(=O)/C=C(C)/C=C/C=C(C)/C=C/c1c(C)cc(OC)c(C)c1C,Potency,[1],inactive
same,Potency,[2],inactive
same,Potency,[4],7.76 µM (active)
CC(Cc1cccc(C(F)(F)F)c1)NCCOC(=O)c1ccccc1 (stereo not given),Potency,[1],inactive
same,Potency,[2],inactive
same,Potency,[3],0.0069 µM (active)
same,Potency,[4],19.5 µM (active)
CC(C)=CCC1C(=O)N(c2ccccc2)N(c2ccccc2)C1=O,Potency,[1],inactive
same,Potency,[3],inactive
same,Potency,[4],inactive
CC(=O)N(O)CCCCCNC(=O)CCC(=O)N(O)CCCCCNC(=O)CCC(=O)N(O)CCCCCN,Potency,[1],inactive
same,Potency,[3],inactive
same,Potency,[4],inactive
N[C@H](CO)C(=O)O,Potency,[1],inactive
same,Potency,[3],inactive
same,Potency,[4],inactive
same,Potency,Papain (Carica papaya),inactive
O=C1CCC(c2ccc(-n3ccnc3)cc2)=NN1,Potency,[1],inactive
same,Potency,Papain (Carica papaya),inactive
CCOc1ccc(Cc2nccc3cc(OCC)c(OCC)cc23)cc1OCC,Potency,[1],inactive
same,Potency,[3],13.8 µM (active)
same,Potency,[4],1.74 µM (active)
NC(=NCCCCCCN=C(N)/N=C(\N)Nc1ccc(Cl)cc1)/N=C(\N)Nc1ccc(Cl)cc1,Potency,[1],inactive
same,Potency,[3],2.45 µM (active)
same,Potency,[4],24.5 µM (active)
O=C(COc1ccc(Cl)cc1)N1CCN(Cc2ccc3c(c2)OCO3)CC1,Potency,[1],inactive
same,Potency,[3],0.436 µM (active)
same,Potency,[4],12.3 µM (active)
O=C(OCC(O)CO)c1ccccc1Nc1ccnc2cc(Cl)ccc12 (stereo not given),Potency,[1],inactive
same,Potency,[3],8.71 µM (active)
same,Potency,[4],5.49 µM (active)
CCCC1O[C@@H]2C[C@H]3[C@@H]4CCC5=CC(=O)C=C[C@]5(C)[C@H]4[C@@H](O)C[C@]3(C)[C@]2(C(=O)CO)O1 (stereo not given in full),Potency,[1],inactive
same,Potency,[4],15.1 µM (active)
same,Potency,Papain (Carica papaya),inactive
